The campaign covered roughly 13,000 compounds. About 3,200 (25%) showed an effect of 50% or more. Some of the results follow.
tested on: P. falciparum stage V gametocytes; design: BacTiter-Glo ATP luminescence viability of purified stage V gametocytes in 384-well plates, per cent inhibition versus DMSO; settings: 48 h, 5 µM; inhibitor

Row | Structure (SMILES) | % Inhibition [%]
1 | CCOCCCn1c(=N)c(C(=O)NCc2ccc(F)cc2)cc2c(=O)n3cccc(C)c3nc21 [TCMDC-125407] | 36.21
2 | COc1cc(C=NNc2cc(C)nc3ccccc23)cc(OC)c1OC [TCMDC-123958] | -11.67
3 | Cc1nn(-c2ccccc2)c2nc(-c3ccccc3)cc(C(=O)N3CCOCC3)c12 [TCMDC-124527] | -18.66
4 | c1ccc(OCCCCN2CCCCC2)cc1 [TCMDC-124256] | 16.85
5 | CCOc1ccc(C(=O)Nc2cc(Br)c3c(c2)CNCC3)cc1C#N [TCMDC-139731] | 94.42
6 | C=CC(=O)Nc1ccc(Cl)cc1C(O)c1ccccc1 (centres unmarked) [TCMDC-131787] | 1.536
7 | CC(=O)Nc1ccc(C(=O)Nc2ccc(-c3cccc(-c4nc5ccccc5[nH]4)c3)cc2)cn1 [TCMDC-136819] | -15.84
8 | Cc1cccc2nc(-c3cccc(-c4ccc(CNCc5ccc(S(C)(=O)=O)cc5)cc4)c3)[nH]c12.O=C(O)C(F)(F)F [TCMDC-132898] | -16.63
9 | c1ccc(-c2nnc(-c3ccccn3)nc2NC2CCCCC2)cc1 [TCMDC-123764] | 29.34
10 | CCOc1ccc2nc(C)cc(NN=Cc3ccccc3Cl)c2c1 [TCMDC-142090] | 95.12
11 | Cc1cc(N[C@@H](CC(C)C)C(=O)NCCCOC(C)C)nc(NCCc2ccc(F)cc2)n1 [TCMDC-134868] | 54.17
12 | O=C(Cc1n[nH]c(=O)c2ccccc12)Nc1cccc(C(=O)Nc2cccc(C(F)(F)F)c2)c1 [TCMDC-125260] | 48.65
13 | COc1ccc(Nc2nccc(-c3ccc4c(-c5ccsc5)cnc(N)c4c3)n2)cc1 [TCMDC-135552] | 9.815
14 | CC(=O)Nc1cccc(C(=O)Nc2cccc(-c3ccc(-c4nc5cc(F)ccc5[nH]4)s3)c2)c1 [TCMDC-132142] | 5.899
15 | CC(C)c1nc2c(N)nc(N)nc2nc1N [TCMDC-141986] | 9.894
16 | CCN1CCC(N(Cc2ccc(-c3ccc(C(F)(F)F)cc3)cc2)C(=O)Cn2nc(C)c(=O)cc2SCc2ccc(F)cc2)CC1 [TCMDC-141284] | 72.73
17 | CC(C)CNCc1cccc(-c2cccc(CN(C(=O)Nc3ccccc3)C3CCN(Cc4ccccc4)CC3)c2)c1 [TCMDC-140584] | 53.9
18 | CN(Cc1cccc(F)c1)C1CCN(c2cc(NC(=O)c3cccc(F)c3)ccn2)CC1 [TCMDC-135015] | -7.193
19 | CC(C)(CNCc1ccc(C(F)(F)F)cc1)c1nc(-c2ccc(Cl)c(O)c2)c(-c2ccnc(N)n2)[nH]1 [TCMDC-141162] | 38.42
20 | COc1ccc(CC(=O)Nc2ccc(Nc3nc(C)cc(N4CCCC4)n3)cc2)cc1 [TCMDC-124966] | -9.476
21 | COc1ccc(-c2cc(C(=O)N[C@@H](CC3CCCCC3)C(=O)NCCN3CCCCC3)ccc2O)cc1 [TCMDC-140805] | 23
22 | CCNc1cc(C(=O)N[C@@H](Cc2ccccc2)[C@H](O)CNCCc2cc(OC)cc(OC)c2)cc(N2CCCCS2(=O)=O)c1 [TCMDC-134842] | 28.85
23 | COc1ccc(NC(=O)CCNc2cc(C)nc(NCCOc3ccccc3)n2)cc1 [TCMDC-134876] | 16.63

Row | Structure (SMILES) | % Inhibition [%]
24 | CCN(CC)CCNc1cc(C)nc(/N=C(\N)Nc2ccc(Cl)cc2)n1 [TCMDC-137477] | 81.2
25 | Cn1c(NC(=O)C2CCCN(C(=O)c3ccc(O)c(-c4ccc(Cl)c(Cl)c4)c3)C2)nc2ccccc21 (stereo not drawn) [TCMDC-140896] | 30.61
26 | c1ccc(Oc2ccc(Nc3ccnc4cc(-c5ccc(CN6CCOCC6)o5)ccc34)cc2)nc1 [TCMDC-138424] | 11.61
27 | NS(=O)(=O)c1cccc(-c2ccc3nccc(-c4cccc(S(N)(=O)=O)c4)c3c2)c1 [TCMDC-138902] | 75.33
28 | CCN(CC)/C(=N/C(=N)Nc1ccc(Cl)c(Cl)c1)NCCCCCCN/C(=N\C(=N)Nc1ccc(Cl)c(Cl)c1)N(CC)CC [TCMDC-131808] | 116.2
29 | CCc1c(C(=O)NC2CCC(N3CCC(c4ccccc4C)CC3)CC2)[nH]c2ccc(OC)cc12 (centres unmarked) [TCMDC-133531] | -38.07
30 | CC(C)(C)Oc1ccc(NC(=O)c2ccccc2O)cc1 [TCMDC-137700] | 29.92
31 | COc1ccc2ncc(F)c(CCN3CC[C@@H](CNCc4cc(C)c5c(c4)OCCO5)C3)c2n1 [TCMDC-136077] | 34.91
32 | Cc1ccc(F)c(OCC2CCN(c3ccc(C(=O)NC4CC4)cn3)CC2)c1 [TCMDC-134037] | 41.12
33 | COc1nc2c(CCN3CCC(NCc4ccc5c(n4)NC(=O)CO5)CC3)c(Cl)cnc2cc1F [TCMDC-135766] | -7.442
34 | CCc1ccc(CN2CCC(CN(C(=O)c3ccccc3)c3ccc(Cl)cc3)CC2)cc1 [TCMDC-135382] | 136.1
35 | Cc1cc(NC(=O)Nc2ccc(Cl)cc2F)c2ccccc2n1 [TCMDC-134658] | -34.71
36 | Cc1ccccc1C1CCN(C2CCC(NC(=O)c3ccc(-c4cc(C(F)(F)F)nn4C)s3)CC2)CC1 (stereo not drawn) [TCMDC-134107] | -22.15
37 | CC(=O)Oc1c(Cl)c(C)nc(C)c1-c1ccc(Oc2ccc(Cl)cc2)cc1 [TCMDC-137381] | 75.31
38 | CC(C)CNCc1ccc(-c2ccc(CN(CCCN3CCN(C)CC3)C(=O)/C=C/c3ccccc3)cc2)cc1 [TCMDC-140546] | 104.5
39 | COc1cc2nc(N3CCC(CNC(=O)c4ccc(-c5cccc(C#N)c5)cc4)CC3)nc(N)c2cc1OC [TCMDC-138730] | 76.59
40 | CCCCCCn1c(Sc2ccc(C#N)c([N+](=O)[O-])c2)nnc1-c1cccc(Cl)c1 [TCMDC-135594] | 24.59
41 | COc1ccc(NC(=O)/C=C/c2ccc(-c3ccccc3)cc2)cc1N1CCN(C)CC1 [TCMDC-138979] | -7.206
42 | N#Cc1ccc(N(CCOc2ccc(Cl)c(Cl)c2)Cc2ccccc2C(F)(F)F)cc1C(F)(F)F [TCMDC-132795] | -20.83
43 | CC(C)(CNCc1cc(Cl)cc(Cl)c1)c1nc(-c2ccc(Cl)c(O)c2)c(-c2ccnc(N)n2)[nH]1 [TCMDC-141164] | -8.339
44 | Cc1cccc2[nH]c(-c3ccc(-c4cccc(NC(=O)c5cccc(C(N)=O)c5)c4)cc3)nc12 [TCMDC-132197] | 5.465
45 | COc1ccc(Cn2c(Nc3cccc(C(F)(F)F)c3)nc3cc(C(=O)NC(C)C)cnc32)cc1Cl [TCMDC-138556] | 8.056
46 | CCCCCCc1cc2cc(-c3nc(-c4ccc(OC)cc4)cs3)c(=O)oc2cc1O [TCMDC-124081] | -11.41

Row | Structure (SMILES) | % Inhibition [%]
47 | Cc1ccc2nc(C)n(C3CCN(C(=O)Cc4ccccc4C)CC3)c2c1 [TCMDC-124795] | 76.45
48 | O=C(Nc1ccc(C(=O)OCC(c2ccccc2)c2ccccc2)cc1)N[C@@H](Cc1ccc(O)cc1)C(=O)NC1CCN(Cc2ccc(O)cc2)C1 (some centres unmarked) [TCMDC-135362] | 9.298
49 | COc1ccc(CNc2ccc3nc(N)nc(N)c3c2)cc1 [TCMDC-139002] | 12.04
50 | CCNC[C@H]1CCCN1CCOc1ccc(-n2cnc3cc(-c4ccc(Cl)cc4)sc3c2=O)cc1OC [TCMDC-134841] | 68.56
51 | CCCCCCCC1CC(CC(=O)Nc2ccnc3ccc(OC)cc23)CN1 (centres unmarked) [TCMDC-139305] | 20.34
52 | Cc1[nH]c(C)c(-c2ccc(-c3ccccc3Cl)nc2)c(=O)c1Br [TCMDC-136157] | 75.71
53 | CCN(CC)C(=O)c1cnc(-c2ccccc2)nc1Oc1cccc(Cl)c1 [TCMDC-124780] | 14.15
54 | CCOC(=O)c1cc(Cl)cc(Cl)c1OCCCON1C(N)=NC(N)=NC1(C)C [TCMDC-131703] | 21.46
55 | COc1ccccc1CN1CCC(NC(=O)c2ccc(-c3cccc(Cl)c3)s2)CC1 [TCMDC-134356] | -14.44
56 | COc1cc(NC(=O)CCCCCCCN2CCN(C)CC2)c2ncccc2c1 [TCMDC-138214] | -6.593
57 | Cc1[nH]c(C)c(-c2ccc(CCc3ccc(C(F)(F)F)cc3)nc2)c(=O)c1Cl [TCMDC-136051] | 71.49
58 | COc1cc(Cc2cnc(N)nc2N)c2ccsc2c1OC [TCMDC-137762] | -4.679
59 | Cc1[nH]nc2ccc(-c3cc(OC[C@@H](N)Cc4ccccc4)cnc3-c3ccc(OCc4cccc(F)c4)cc3)cc12 [TCMDC-136225] | 97.54
60 | O=C(O)c1ccc(-c2cnc3ccc(NC4CCC(O)CC4)nn23)cc1 (centres unmarked) [TCMDC-136692] | 8.489
61 | c1ccc2c(CNc3ccnc(NCc4cccc5ccccc45)n3)cccc2c1 [TCMDC-131861] | 43.11
62 | CC=CCON1C(N)=NC(N)=NC1(C)C [TCMDC-131381] | 17.92
63 | O=C(Nc1ccc(F)cc1F)NC1CCN(c2ccnc3cc(Cl)ccc23)C1 (centres unmarked) [TCMDC-133658] | -14.22
64 | COc1ccc(C(=O)NC2CCN(c3ccnc4cc(Cl)ccc34)C2)cc1 (stereo not drawn) [TCMDC-133648] | 42.46
65 | CCOC(=O)C(NC(=O)c1ccc([N+](=O)[O-])o1)C(C)C (centres unmarked) [TCMDC-131607] | 14.28
66 | Cn1nc(-c2ccc(CN[C@@H]3CCc4ccc(O)cc43)cc2)c2cnc(NCCCN3CCCC3)nc21 [TCMDC-135037] | 45.21
67 | CCCNCc1ccc(-c2ccc(CN(CCOC)C(=O)c3nn(-c4ccccc4)nc3C)cc2)nc1 [TCMDC-141549] | 77.73
68 | COc1cccc(Nc2nc(C)cc(NC3CCN(Cc4ccccc4)CC3)n2)c1 [TCMDC-134022] | -46.19

From PMC4552634, “A New Set of Chemical Starting Points with Plasmodium falciparum Transmission-Blocking Potential for Antimalarial Drug Discovery” (PLoS ONE, 2015)
